D1 antag = blocks dopamine activation of the human D1 receptor | HEK293 TREx D1 cells, calcium flux, dopamine EC80; stronger effect = lower value | AID 504652 | 360,000 tested, 3.2% active | P21728 | activity change, negative = inhibition, % at 10 µM; in the data active = activity change below about -30%
Target sequence (P21728 whole entry, looked up): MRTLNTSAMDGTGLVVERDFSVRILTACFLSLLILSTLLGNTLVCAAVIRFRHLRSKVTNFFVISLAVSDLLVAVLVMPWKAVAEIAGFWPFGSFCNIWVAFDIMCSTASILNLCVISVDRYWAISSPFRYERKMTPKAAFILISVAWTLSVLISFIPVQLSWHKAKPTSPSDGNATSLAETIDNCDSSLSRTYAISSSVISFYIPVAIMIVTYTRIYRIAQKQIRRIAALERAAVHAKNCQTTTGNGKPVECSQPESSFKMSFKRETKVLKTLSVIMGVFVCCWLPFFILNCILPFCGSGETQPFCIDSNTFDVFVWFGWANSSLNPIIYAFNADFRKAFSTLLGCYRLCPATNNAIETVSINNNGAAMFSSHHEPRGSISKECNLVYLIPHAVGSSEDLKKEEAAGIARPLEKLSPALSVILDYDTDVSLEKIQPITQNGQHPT
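Calcium flux readout: force-coupled, inducible Hek293 Trex D1 line, cells induced overnight at 30 C with tetracycline, dye-loaded 30–90 min at RT. Antagonism scored against EC80 dopamine challenge given 180 s after compound.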
D1 agonist = agonists of human D1 dopamine receptor | HEK293 T-REx D1 cells, calcium flux, agonist mode | P21728 | 360,000 tested, 1% active | activation, % at 2 µM
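Inducible HEK293 T-REx D1 cells, force-coupled to calcium signalling, were plated at 4000 cells/well with tetracycline and held overnight at 30 C. After no-wash calcium dye loading, compound-evoked calcium rise over 180 s flagged agonists.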
TRHR PAM = allosteric enhancers of human TRH receptor | TRHR cells, fluo-8 calcium fluorescence, EC20 TRH enhancement | enhancement, % at 2 µM | 360,000 tested, 0.66% active; in the data active = enhancement above about 30%
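TRHR-expressing cells loaded with fluo-8 calcium dye were read kinetically (ex 480/em 530) during compound addition, then stimulated with an EC20 of TRH (10 nM final). Enhancement of the Gq-mediated intracellular calcium response was scored.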
TRHR ag = activates the human TRH receptor | 360,000 tested, 0.18% active | TRHR cells, calcium flux fluo-8, FDSS agonist mode | activation, % at 2 µM | AID 493084 | P34981
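Fluo-8-loaded TRHR cells; 10 s baseline, compound added, kinetic Ca2+ fluorescence read 1/s, agonist mode.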
D1 potentiator = potentiators of human D1 dopamine receptor. 360,000 tested, 0.036% active. P21728. HEK293 TREx D1 cells, calcium flux, dopamine EC20 potentiation. potentiation, % at 10 µM; in the data active = potentiation above about 30%
Hits are given with their value; . = inactive; / = no result shown. The list is not random: actives were taken first. Their share in the collection is about 4.7%. Cut-off read from the data, not from the text of the source, unless noted: active = activation above about 30%; inactive = the rest.

SMILES	D1 antag	D1 agonist	TRHR PAM	TRHR ag	D1 potentiator
CC(C)CCNC(=O)C1CCN(Cc2cccc(OCc3ccccc3)c2)CC1	.	42	.	.	.
CN(C)c1ccc(-c2nc(-c3ccco3)no2)cc1[N+](=O)[O-]	.	.	.	.	.
c1ccc(CNc2nc(NCc3ccccc3)c3ccccc3n2)cc1	-35	38	.	.	.
O=C(Nc1ccc(Oc2ccccc2)cc1)c1ccc(F)c(S(=O)(=O)N2CCN(c3ccccc3F)CC2)c1	.	.	.	.	.
COc1cccc(CNC(=O)CSC2=Nc3ccccc3C3=NC(C)C(=O)N23)c1OC (stereo not drawn)	.	.	.	.	.
Cc1ccc(-c2ccc(/C=C(\C#N)C(=O)Nc3cc(C)nn3-c3ccccc3)o2)cc1	.	61	.	.	.
CCN(CC)c1ccc(NC(=O)c2cnn3c(C(F)F)cc(-c4ccccc4)nc23)cc1	.	.	.	.	.
O=C(Nc1ccc(/C=C/c2nc3ccccc3o2)cc1)c1c(F)cccc1F	-42	.	.	.	.
Cc1ccc2c(c1)c(=O)c(S(=O)(=O)c1ccc(C)c(C)c1)cn2CC(=O)Nc1ccccc1	-47.5	.	.	.	.
COc1ccc(NC(=O)CSc2nc3ccccc3nc2N2CCCC2)cc1Cl	.	.	.	.	.
COc1ccc(N2CCN(S(=O)(=O)CCNC(=O)Cc3ccc(-c4ccccc4)cc3)CC2)cc1	.	.	.	.	.
Cc1ccc(S(=O)(=O)N2CCOC2CNC(=O)C(=O)NCCN(C)C)cc1 (stereo not drawn)	.	.	37	.	.
COc1cccc(C(=O)Nc2ccc(Oc3cccc(C(F)(F)F)c3)nc2)c1	-42	42	.	.	.
Cc1ccc2c(c1)Cc1c(nc(-c3ccc(F)cc3)nc1SCC(=O)N1CCCCC1)O2	.	.	33	.	.
CNC(=O)c1ccc(OC2CSC2)cc1	-49	.	.	.	.
CCOC(=O)C(C)On1c(-c2ccc(Cl)cc2)nc2ccc([N+](=O)[O-])cc21 (stereo not drawn)	-40	.	.	.	.
COc1ccc(NC(=O)Nc2nc(C)cc(C)n2)c(OC)c1	-34	.	.	.	.
Cc1ccc(OCC(=O)Nc2cccc(S(=O)(=O)NC3=NCCCCC3)c2)cc1C	.	.	.	.	.
O=C(Nc1ccc2c(c1)OCCO2)C1CCN(C(=O)c2ccc([N+](=O)[O-])cc2)CC1	-31	.	.	.	.
COC(=O)c1ccc(NC(=O)c2ccc3nc(C)sc3c2)cc1	.	.	.	.	.
Cc1ccc(NC(=O)NCCN2CCN(c3ccccc3)CC2)cc1Cl	.	.	.	.	.
COC(=O)c1ccccc1NC(=O)Cn1ncc2c(C)n(Cc3ccc(F)cc3)c(C)c2c1=O	-70.7	.	.	.	.
Cc1ccc(C)c(NC(=O)COC(=O)CCNC(=O)c2ccco2)c1	-50.3	.	.	.	/
COc1ccc(C(=O)Nc2ccc(N3CCCC3)cc2)cc1	.	.	.	.	.
N#CC1(NC(=O)COC(=O)/C=C/c2ccc3ccccc3n2)CCCCC1	-50	.	.	.	.
SMILES	D1 antag	D1 agonist	TRHR PAM	TRHR ag	D1 potentiator
COc1ccc(CNC(=O)c2cc3c(=O)n(Cc4cccnc4)ccc3nc2C)cc1	.	.	.	.	.
O=C1C2C(c3ccccc3)C=CC(c3ccccc3)C2C(=O)N1C1CCCCC1 (stereo not drawn)	.	.	35.3	.	.
COc1ccc(C2=NN(c3ccc(C=O)cc3)C(c3ccccc3)C2)cc1 (stereo not drawn)	.	.	.	.	.
O=C(NC1CCCCCC1)C(=O)NC1CCCC1	-33.1	.	.	.	.
Cc1ccc(C)c(N2CCN(C(=O)Cn3ncc4c(=O)oc5ccccc5c43)CC2)c1	.	.	.	.	.
COc1cc2ccccc2cc1C(=O)Nc1ccc(N2CCN(C(=O)C(C)C)CC2)cc1	.	.	.	.	.
Cc1ccc(Cl)cc1NC(=O)Nc1nnc(N(C)Cc2ccccc2)s1	.	.	.	.	.
Cn1c(=O)[nH]c(=O)c2c1nc(SCCN1CCCCC1)n2Cc1ccccc1	.	.	.	.	.
OCCC1CN(Cc2ccncc2)CCN1C1CCCC1 (stereo not drawn)	-36	.	.	.	.
CN(Cc1ccccc1O)CC1CCCN(CCc2ccc(Cl)cc2)C1 (stereo not drawn)	.	.	.	.	.
COc1ccc(NS(=O)(=O)c2ccc3c(c2)OCCO3)cc1OC	.	.	.	.	.
